Of roughly 7,900 targets only a part is listed; those with a hit were picked by preference. About 0.6% of all pairs of compound and target were hits.
Assays:
Experiment in all cases: log2 fold change, soluble protein after heating vs DMSO (PISA); higher = thermal stabilisation; K562 cells, 10 uM, 30 min; active = over 0.2 and 3.5 SD of the protein, either way, in both replicates (recomputed)
[1] = compound: C1=CC=C(C=C1)[C@H](COC2=CC3=C(C=C2)NC(=O)N3)NC(=O)C4=CC=CN(C4=O)CC5=CC(=C(C=C5)F)F
Summary of the method: (§1)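 Values are thermal stability changes relative to control samples and are taken from duplicates. They are stated as log2 fold changes. Before quantification by TMTpro 16plex LC-MS/MS with equalised channel sums, K562 cells at 2×10^6 cells/mL were treated with 10 μM compound for 30 min, heated in aliquots for 3 min across 48°C-58°C, pooled, extracted in PBS with 0.5% NP-40 at 4°C, and centrifuged at 21,000xg for 90 min to give the soluble supernatant.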

[2] = compound: CC1=C(SC2=C1C(=N[C@H](C3=NN=C(N32)C)CC(=O)N)C4=CC=C(C=C4)Cl)C
Summary of the method: as §1

[3] = compound: CC1=C2C(=CC=C1)N=C(N(C2=O)C3=CC=CC=C3C)CN4C=NC5=C(N=CN=C54)N
Summary of the method: as §1

[4] = compound: Cc1sc2c(c1C)C(c1ccc(Cl)cc1)=N[C@@H](CC(=O)OC(C)(C)C)c1nnc(C)n1-2
Summary of the method: as §1

[5] = compound: c1ccc([C@@H]2C[C@H]2NC2CCNCC2)cc1
Summary of the method: as §1

Measured: log2 fold change

ILK (UniProt Q13418)
inactive: [1] -0.081 | [2] 0.017 | [3] 0.132 | [4] 0.053 | [5] -0.087

ILVBL (UniProt A1L0T0)
inactive: [1] -0.016 | [3] 0.075 | [4] -0.067 | [5] -0.127
active: [2] 0.371

LEMD3 (UniProt Q9Y2U8)
inactive: [1] 0.067 | [2] 0.034 | [3] 0.119 | [4] -0.031 | [5] -0.01

JMJD6 isoform 3 (UniProt Q6NYC1)
inactive: [1] -0.004 | [2] 0.046 | [3] 0.055 | [4] 0.006 | [5] 0.097

LEO1 (UniProt Q8WVC0)
inactive: [1] -0.009 | [2] 0.046 | [3] -0.009 | [4] -0.016 | [5] -0.011

IPO7 (UniProt O95373)
inactive: [1] -0.082 | [2] 0.031 | [3] 0.069 | [4] -0.025 | [5] 0.003

ILF3 (UniProt Q12906)
inactive: [1] 0.06

LMNB1 (UniProt P20700)
inactive: [1] 0.08 | [2] -0.005 | [3] -0.009 | [4] -0.018 | [5] 0.042

LSS (UniProt P48449)
inactive: [1] -0.077 | [2] 0.059 | [3] 0.127 | [4] -0.018 | [5] 0.087

KLC2 (UniProt Q9H0B6)
inactive: [1] -0.046 | [2] 0.085 | [3] 0.118 | [4] 0.032 | [5] 0

LTN1 isoform 3 (UniProt O94822)
inactive: [1] -0.058 | [2] 0.015 | [3] 0.08 | [4] -0.003 | [5] -0.005

LRPPRC (UniProt P42704)
inactive: [1] -0.312 | [2] -0.059 | [3] 0.257 | [4] -0.031 | [5] -0.05

MAP4 isoform 5 (UniProt P27816)
inactive: [1] 0.077

LDLRAP1 (UniProt Q5SW96)
inactive: [1] 0.055

MCCC2 (UniProt Q9HCC0)
inactive: [1] 0.029 | [2] 0.038 | [3] -0.027 | [4] -0.022 | [5] 0.026

KIF13A (UniProt Q9H1H9)
inactive: [1] 0.022 | [2] 0.039 | [3] 0.054 | [4] -0.059 | [5] -0.027

IPP (UniProt Q9Y573)
inactive: [1] 0.065

LAPTM4B (UniProt Q86VI4)
inactive: [1] -0.12

MAGEA9 (UniProt P43362)
inactive: [1] 0.046 | [2] -0.03 | [3] 0.047 | [4] -0.055 | [5] -0.067

MAP4 (UniProt E7EVA0)
inactive: [1] -0.009 | [2] -0.15 | [3] -0.095 | [4] 0.096 | [5] 0.005

MGST3 (UniProt O14880)
Sequence of UniProt O14880 (O14880 whole entry, looked up): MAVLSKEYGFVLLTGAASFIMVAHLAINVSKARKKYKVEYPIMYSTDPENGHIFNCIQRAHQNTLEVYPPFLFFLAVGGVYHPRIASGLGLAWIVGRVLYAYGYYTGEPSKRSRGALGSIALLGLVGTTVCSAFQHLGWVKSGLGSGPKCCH
inactive: [1] 0.046 | [2] 0.032 | [3] 0.005 | [4] 0.006 | [5] 0.054

MGST1 (UniProt P10620)
Sequence of UniProt P10620 (P10620 whole entry, looked up): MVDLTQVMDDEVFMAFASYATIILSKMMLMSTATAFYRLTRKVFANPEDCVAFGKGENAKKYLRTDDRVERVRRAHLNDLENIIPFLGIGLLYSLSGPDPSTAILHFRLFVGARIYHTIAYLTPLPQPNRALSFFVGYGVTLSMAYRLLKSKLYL
inactive: [1] -0.061 | [2] 0.032 | [3] -0.11 | [4] 0.05 | [5] 0.008

LDAH isoform 2 (UniProt Q9H6V9)
inactive: [1] -0.125 | [2] 0.019 | [3] 0.086 | [4] 0.174 | [5] -0.059

MARK2 (UniProt E9PC69)
inactive: [1] -0.029 | [2] 0.038 | [3] 0.174 | [4] 0.126 | [5] -0.052

KNTC1 (UniProt P50748)
inactive: [1] -0.079 | [2] 0.011 | [3] 0.106 | [4] -0.011 | [5] -0.008

KEL (UniProt P23276)
inactive: [1] -0.067 | [2] 0.003 | [3] 0.017 | [4] 0.019 | [5] 0.067

MAST4 (UniProt O15021)
inactive: [1] -0.081 | [2] 0.037 | [3] 0.061 | [4] -0.002 | [5] -0.041

MFSD5 isoform 2 (UniProt Q6N075)
inactive: [1] 0.071 | [2] 0.08 | [3] 0.112 | [4] -0.049 | [5] -0.055

MARCHF3 (UniProt Q86UD3)
inactive: [1] -0.096

MED7 (UniProt O43513)
inactive: [1] -0.049 | [2] 0.029 | [3] 0.017 | [4] 0.016 | [5] 0.076

KIF1B isoform 4 (UniProt O60333)
inactive: [1] -0.035 | [2] 0.027 | [3] 0.042 | [4] -0.025 | [5] -0.048

KDELR2 (UniProt P33947)
inactive: [1] -0.038 | [2] -0.015 | [3] 0.076 | [4] -0.137 | [5] 0.115

LOX (UniProt P28300)
inactive: [1] -0.113

KDM3B (UniProt Q7LBC6)
inactive: [1] -0.013 | [2] 0.026 | [3] 0.08 | [4] 0.038 | [5] 0.071

KLHL18 (UniProt O94889)
inactive: [1] 0.014 | [2] 0.101 | [3] 0.135 | [4] 0.017 | [5] -0.021

LSR (UniProt Q86X29)
inactive: [1] -0.016 | [2] 0.033 | [3] 0.006 | [4] -0.034 | [5] 0.015

MICU1 isoform 3 (UniProt Q9BPX6)
inactive: [1] 0.005 | [2] -0.033 | [3] -0.06 | [4] 0.02 | [5] -0.036

LRRFIP1 (UniProt Q32MZ4)
inactive: [1] 0.019 | [2] 0.036 | [3] -0.016 | [4] 0.023 | [5] 0.011

LRBA (UniProt P50851)
Sequence of UniProt P50851 (P50851 whole entry, looked up): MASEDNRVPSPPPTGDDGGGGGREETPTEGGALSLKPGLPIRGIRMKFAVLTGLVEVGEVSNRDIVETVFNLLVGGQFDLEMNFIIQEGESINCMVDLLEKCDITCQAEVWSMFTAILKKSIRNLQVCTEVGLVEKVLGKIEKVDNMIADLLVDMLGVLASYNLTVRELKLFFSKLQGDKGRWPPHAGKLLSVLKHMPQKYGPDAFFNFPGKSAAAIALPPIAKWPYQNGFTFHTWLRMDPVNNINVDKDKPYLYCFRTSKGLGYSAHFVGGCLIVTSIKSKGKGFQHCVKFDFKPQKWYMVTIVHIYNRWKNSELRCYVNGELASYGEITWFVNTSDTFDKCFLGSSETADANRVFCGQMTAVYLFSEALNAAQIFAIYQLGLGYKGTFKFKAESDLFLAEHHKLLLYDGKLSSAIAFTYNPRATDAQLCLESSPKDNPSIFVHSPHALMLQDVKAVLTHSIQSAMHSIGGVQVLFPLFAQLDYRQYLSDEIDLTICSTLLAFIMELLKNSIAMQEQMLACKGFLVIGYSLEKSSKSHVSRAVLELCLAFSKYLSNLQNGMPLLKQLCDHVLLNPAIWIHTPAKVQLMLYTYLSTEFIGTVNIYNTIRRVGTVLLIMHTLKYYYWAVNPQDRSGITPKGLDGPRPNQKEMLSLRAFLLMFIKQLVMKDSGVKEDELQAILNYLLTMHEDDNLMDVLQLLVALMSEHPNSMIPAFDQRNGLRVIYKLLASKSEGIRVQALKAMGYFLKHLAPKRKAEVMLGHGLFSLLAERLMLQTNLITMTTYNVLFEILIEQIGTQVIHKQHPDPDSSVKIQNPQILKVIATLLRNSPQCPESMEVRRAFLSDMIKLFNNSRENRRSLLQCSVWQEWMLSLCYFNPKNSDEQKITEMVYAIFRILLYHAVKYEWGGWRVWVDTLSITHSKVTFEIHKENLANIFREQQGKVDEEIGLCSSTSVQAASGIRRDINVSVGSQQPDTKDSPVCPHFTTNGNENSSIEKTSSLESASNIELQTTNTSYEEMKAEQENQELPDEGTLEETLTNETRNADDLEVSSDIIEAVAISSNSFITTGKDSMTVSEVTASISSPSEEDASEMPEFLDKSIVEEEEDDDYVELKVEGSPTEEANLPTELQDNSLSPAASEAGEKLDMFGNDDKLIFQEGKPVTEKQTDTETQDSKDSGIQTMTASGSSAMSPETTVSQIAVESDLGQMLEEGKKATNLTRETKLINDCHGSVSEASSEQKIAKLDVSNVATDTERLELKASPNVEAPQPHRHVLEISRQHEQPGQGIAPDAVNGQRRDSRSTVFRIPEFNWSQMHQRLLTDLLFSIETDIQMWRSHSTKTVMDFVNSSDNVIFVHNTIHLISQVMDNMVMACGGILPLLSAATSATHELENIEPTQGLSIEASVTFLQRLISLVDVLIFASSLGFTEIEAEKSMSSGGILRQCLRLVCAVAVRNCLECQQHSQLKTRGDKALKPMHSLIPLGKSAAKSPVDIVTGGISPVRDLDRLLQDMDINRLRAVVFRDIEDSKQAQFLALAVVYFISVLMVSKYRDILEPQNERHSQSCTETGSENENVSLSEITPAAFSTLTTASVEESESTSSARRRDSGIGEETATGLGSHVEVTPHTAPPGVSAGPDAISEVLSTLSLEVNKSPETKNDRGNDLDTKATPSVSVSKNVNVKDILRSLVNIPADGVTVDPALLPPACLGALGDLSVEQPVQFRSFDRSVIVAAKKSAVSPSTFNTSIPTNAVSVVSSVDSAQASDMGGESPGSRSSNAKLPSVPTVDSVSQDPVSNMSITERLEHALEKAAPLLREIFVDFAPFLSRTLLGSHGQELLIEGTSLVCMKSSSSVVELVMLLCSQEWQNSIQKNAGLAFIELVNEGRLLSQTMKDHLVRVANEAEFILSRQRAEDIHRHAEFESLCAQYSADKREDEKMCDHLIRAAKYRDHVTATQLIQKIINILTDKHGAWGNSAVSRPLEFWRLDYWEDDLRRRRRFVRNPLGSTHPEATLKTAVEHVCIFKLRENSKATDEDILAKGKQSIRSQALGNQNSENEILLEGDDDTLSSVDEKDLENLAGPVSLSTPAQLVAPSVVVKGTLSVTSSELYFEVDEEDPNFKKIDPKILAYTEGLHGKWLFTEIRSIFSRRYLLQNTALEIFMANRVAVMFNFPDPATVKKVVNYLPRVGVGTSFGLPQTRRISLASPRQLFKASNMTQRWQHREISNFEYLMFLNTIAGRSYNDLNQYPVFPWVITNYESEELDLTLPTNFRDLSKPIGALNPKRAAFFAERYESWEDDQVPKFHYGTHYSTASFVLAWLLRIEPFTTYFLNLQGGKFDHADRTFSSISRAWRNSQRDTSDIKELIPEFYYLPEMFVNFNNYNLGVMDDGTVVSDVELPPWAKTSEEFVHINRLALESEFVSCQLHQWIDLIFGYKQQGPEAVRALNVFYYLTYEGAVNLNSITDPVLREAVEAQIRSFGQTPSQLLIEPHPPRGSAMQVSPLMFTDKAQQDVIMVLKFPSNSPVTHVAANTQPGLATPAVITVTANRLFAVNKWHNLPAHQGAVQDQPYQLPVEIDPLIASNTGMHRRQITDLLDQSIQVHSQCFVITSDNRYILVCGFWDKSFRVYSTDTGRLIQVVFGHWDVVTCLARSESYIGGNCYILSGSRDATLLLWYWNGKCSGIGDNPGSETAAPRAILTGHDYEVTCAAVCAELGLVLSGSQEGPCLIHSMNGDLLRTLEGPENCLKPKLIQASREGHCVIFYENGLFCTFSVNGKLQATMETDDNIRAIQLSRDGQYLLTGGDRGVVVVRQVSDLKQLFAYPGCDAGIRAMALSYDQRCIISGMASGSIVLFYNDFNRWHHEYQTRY
inactive: [1] -0.016 | [2] 0.05 | [3] 0.088 | [4] 0 | [5] -0.023

KIFBP (UniProt Q96EK5)
inactive: [1] -0.075 | [2] 0.025 | [3] 0.06 | [4] -0.058 | [5] 0.005

MAPKAPK3 (UniProt Q16644)
inactive: [1] -0.122 | [2] 0.013 | [3] 0.027 | [4] -0.034 | [5] -0.109

LPIN3 isoform 2 (UniProt Q9BQK8)
inactive: [1] -0.047 | [2] 0.066 | [3] 0.075 | [4] -0.138 | [5] -0.044

MAPKAPK5 (UniProt Q8IW41)
inactive: [1] 0.042 | [2] 0.001 | [3] 0.015 | [4] -0.069 | [5] -0.009

KDM1A isoform 2 (UniProt O60341)
inactive: [1] -0.05 | [2] 0 | [3] 0.087 | [4] -0.019
active: [5] 1.73

LARP4B (UniProt Q92615)
inactive: [1] -0.003 | [2] -0.013 | [3] 0 | [4] 0.081 | [5] -0.014

INPP1 (UniProt P49441)
inactive: [1] -0.017 | [2] -0.002 | [3] 0.125 | [4] -0.002 | [5] 0.01

ITM2B (UniProt Q9Y287)
inactive: [1] 0.013 | [2] -0.068 | [3] 0.061 | [4] -0.028 | [5] -0.112

METTL18 (UniProt O95568)
inactive: [1] 0 | [2] -0.027 | [3] 0.061 | [4] -0.055 | [5] 0.028

LIAS (UniProt O43766)
Sequence of UniProt O43766 (O43766 whole entry, looked up): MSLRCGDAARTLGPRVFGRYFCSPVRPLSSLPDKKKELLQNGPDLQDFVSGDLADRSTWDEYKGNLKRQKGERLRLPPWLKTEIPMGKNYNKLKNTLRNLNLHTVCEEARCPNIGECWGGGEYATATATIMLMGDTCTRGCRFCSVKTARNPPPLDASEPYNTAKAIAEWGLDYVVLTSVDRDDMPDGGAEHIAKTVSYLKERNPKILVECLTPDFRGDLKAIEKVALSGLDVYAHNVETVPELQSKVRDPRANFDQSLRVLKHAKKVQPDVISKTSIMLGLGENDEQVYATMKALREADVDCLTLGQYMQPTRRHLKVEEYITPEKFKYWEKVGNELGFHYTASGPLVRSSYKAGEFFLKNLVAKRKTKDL
inactive: [1] 0.001 | [2] -0.042 | [3] 0.008 | [4] 0.049 | [5] 0.05

LENG8 (UniProt Q96PV6)
inactive: [1] 0.036 | [2] 0.177 | [3] -0.356 | [4] -0.028 | [5] 0.022

MAP2K3 isoform 3 (UniProt P46734)
inactive: [1] -0.091 | [2] -0.051 | [3] 0.05 | [4] 0.026 | [5] 0.016

MARCKSL1 (UniProt P49006)
inactive: [1] -0.052 | [2] 0.029 | [3] -0.032 | [4] -0.008 | [5] 0.011

KSR1 (UniProt Q8IVT5)
Sequence of UniProt Q8IVT5 (Q8IVT5 whole entry, looked up): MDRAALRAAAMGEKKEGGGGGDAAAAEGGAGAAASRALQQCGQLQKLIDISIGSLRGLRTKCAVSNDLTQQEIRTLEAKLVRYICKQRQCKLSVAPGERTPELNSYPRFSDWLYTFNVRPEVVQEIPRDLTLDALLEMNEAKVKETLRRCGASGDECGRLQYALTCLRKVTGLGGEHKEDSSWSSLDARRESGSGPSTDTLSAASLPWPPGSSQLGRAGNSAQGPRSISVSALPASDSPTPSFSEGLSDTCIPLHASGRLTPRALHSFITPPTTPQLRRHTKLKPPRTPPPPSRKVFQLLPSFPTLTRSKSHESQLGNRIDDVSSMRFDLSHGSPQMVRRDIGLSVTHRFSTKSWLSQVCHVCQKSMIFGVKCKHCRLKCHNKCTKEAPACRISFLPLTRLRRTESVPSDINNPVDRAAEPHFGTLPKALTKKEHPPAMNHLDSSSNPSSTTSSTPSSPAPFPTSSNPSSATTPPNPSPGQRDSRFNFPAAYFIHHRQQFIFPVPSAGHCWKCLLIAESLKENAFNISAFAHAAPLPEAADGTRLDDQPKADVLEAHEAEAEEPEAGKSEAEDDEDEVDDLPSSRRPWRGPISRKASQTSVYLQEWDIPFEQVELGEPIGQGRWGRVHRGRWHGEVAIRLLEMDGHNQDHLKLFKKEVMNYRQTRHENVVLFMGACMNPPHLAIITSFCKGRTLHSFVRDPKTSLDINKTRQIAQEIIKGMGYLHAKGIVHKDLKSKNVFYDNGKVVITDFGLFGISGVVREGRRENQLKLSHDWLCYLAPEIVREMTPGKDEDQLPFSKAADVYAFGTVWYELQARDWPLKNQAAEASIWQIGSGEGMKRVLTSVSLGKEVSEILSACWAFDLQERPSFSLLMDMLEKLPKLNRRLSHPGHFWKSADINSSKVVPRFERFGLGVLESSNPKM
inactive: [1] -0.044 | [2] 0.033 | [3] 0.137 | [4] 0.044 | [5] 0.018

ILF3 isoform 7 (UniProt Q12906)
inactive: [1] 0.038 | [2] -0.061 | [3] -0.126 | [4] 0.194 | [5] 0.028

LPCAT3 (UniProt Q6P1A2)
inactive: [1] 0.019 | [2] 0.071 | [3] -0.011 | [4] -0.093 | [5] -0.052

LARP4 isoform 4 (UniProt Q71RC2)
inactive: [1] 0.069 | [2] -0.071 | [3] 0 | [4] 0.093 | [5] 0.036

KEAP1 (UniProt Q14145)
Sequence of UniProt Q14145 (Q14145 whole entry, looked up): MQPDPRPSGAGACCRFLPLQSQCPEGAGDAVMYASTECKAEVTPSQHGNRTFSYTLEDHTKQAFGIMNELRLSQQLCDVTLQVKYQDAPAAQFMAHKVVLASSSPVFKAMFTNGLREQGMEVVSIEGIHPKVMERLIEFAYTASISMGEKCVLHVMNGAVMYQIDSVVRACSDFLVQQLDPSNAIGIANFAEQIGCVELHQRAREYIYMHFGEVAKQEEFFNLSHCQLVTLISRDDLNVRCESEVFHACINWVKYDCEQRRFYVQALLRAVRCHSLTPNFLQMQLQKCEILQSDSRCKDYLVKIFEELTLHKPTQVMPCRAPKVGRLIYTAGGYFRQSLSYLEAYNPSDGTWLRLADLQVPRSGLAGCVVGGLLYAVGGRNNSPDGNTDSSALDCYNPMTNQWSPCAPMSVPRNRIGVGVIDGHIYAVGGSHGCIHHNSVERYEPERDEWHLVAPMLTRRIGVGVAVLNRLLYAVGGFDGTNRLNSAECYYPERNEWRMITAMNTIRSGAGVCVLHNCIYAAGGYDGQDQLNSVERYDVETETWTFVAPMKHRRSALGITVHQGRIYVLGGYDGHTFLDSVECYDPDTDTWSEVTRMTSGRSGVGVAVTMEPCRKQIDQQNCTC
inactive: [1] 0.015 | [2] -0.001 | [3] 0.007 | [4] 0.021 | [5] 0.001

From the supplement of paper PMC10849652
